# Test results published in the supplement of paper PMC6555819.
# What was measured:
# Test in all cases: PBM binding z-score (relative to random genomic background probes); higher = stronger binding; sequences stand for … in GC…GCGATTGACAGCGTAGAATGAAGG
# [1] = tested on: PPARg:RXRa DBDmut IVT, anti-RXR (DBD mutation: RXRa K156A/R161A, NR concentration 270 nM, RXRa partner concentration 90 nM)
# In short: (§1)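 Random background probes are the reference for binding z-scores. These scores derive from regression-normalized fluorescence on custom Agilent 4×180K protein-binding microarrays incubated 1 h with ligand-free nuclear receptor dimers. Binding was detected with antibodies against each partner (one per run).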
# [2] = tested on: PPARg:RXRa IVT, anti-PPARg (NR concentration 270 nM, RXRa partner concentration 90 nM)
# In short: as §1
# [3] = tested on: PPARg homodimer (NR concentration 180 nM)
# In short: as §1
# [4] = tested on: PXR:RXRa (NR concentration 270 nM, RXRa partner concentration 90 nM)
# In short: as §1
# [5] = tested on: PXR homodimer (NR concentration 270 nM)
# In short: as §1
# [6] = tested on: RARa:RXR (NR concentration 270 nM, RXRa partner concentration 90 nM)
# In short: as §1
# [7] = tested on: RARa homodimer (NR concentration 270 nM)
# In short: as §1
# [8] = tested on: RARb:RXRa (NR concentration 270 nM, RXRa partner concentration 90 nM)
# In short: as §1
# [9] = tested on: RARb homodimer (NR concentration 270 nM)
# In short: as §1
# [10] = tested on: RARg:RXRa (NR concentration 270 nM, RXRa partner concentration 90 nM)
# In short: as §1
# [11] = tested on: RARg homodimer (NR concentration 270 nM)
# In short: as §1
# [12] = tested on: RXRa DBDmut IVT, anti-RXR (DBD mutation: RXRa K156A/R161A, NR concentration 90 nM)
# In short: as §1
# [13] = tested on: RXRa homodimer (NR concentration 180 nM)
# In short: as §1
# [14] = tested on: THRa:RXRa (NR concentration 90 nM, RXRa partner concentration 90 nM)
# In short: as §1
# [15] = tested on: THRa homodimer (NR concentration 90 nM)
# In short: as §1
# [16] = tested on: VDR homodimer (NR concentration 270 nM)
# In short: as §1
# [17] = tested on: VDR:RXRa (NR concentration 270 nM, RXRa partner concentration 90 nM)
# In short: as §1
Sequence,PBM binding z-score [1],PBM binding z-score [2],PBM binding z-score [3],PBM binding z-score [4],PBM binding z-score [5],PBM binding z-score [6],PBM binding z-score [7],PBM binding z-score [8],PBM binding z-score [9],PBM binding z-score [10],PBM binding z-score [11],PBM binding z-score [12],PBM binding z-score [13],PBM binding z-score [14],PBM binding z-score [15],PBM binding z-score [16],PBM binding z-score [17]
TCCAGTAGGTTACGGGGGCATTCAGGGATGAAGA,5.86,6.84,2.22,3.68,1.9,3.51,0.616,2.97,2.45,3.99,3.38,2.49,3.03,3.96,1.63,3.69,
TCGACTAGGTTACGGGGGCATTCAGGGATGAAGA,5.37,6.51,2.41,3.59,2.11,3.47,0.467,2.91,2.54,3.66,3.14,2.55,2.88,4.1,1.91,3.72,
CCGAGTAAGTTACGAGGGGGCATTCAGTGCGAAT,0.778,0.899,0.949,,4.68,2.13,0.219,1.09,1.29,1.47,0.902,1.57,1.31,2.32,0.139,2.59,
TCGAGTAGGTTACGGCGGCATTCAGGGATGAAGA,3.16,2.85,-0.171,-0.0606,-0.885,0.128,-1.2,0.794,0.0882,0.396,0.134,-0.00856,0.642,,-0.386,-0.475,
TCGAGTAGGTTACGCGGGCATTCAGGGATGAAGA,2.91,3.32,0.356,,-0.508,0.641,-0.865,0.946,0.619,0.799,0.653,-0.0929,0.864,0.97,-0.444,-0.617,
CCGAGTAGGTTACGAGGCGGCATTCAGTGCGAAT,4.1,3.3,0.605,-0.147,-0.255,0.2,-0.448,0.768,0.155,0.238,0.173,0.159,0.329,,-0.252,-0.284,
TCGAGTAGGTTACGGGTGCATTCAGGGATGAAGA,2.9,3.34,0.289,1.62,0.692,1.33,-0.909,0.994,0.631,0.869,0.463,0.951,1.29,2.22,-0.191,2.69,
TCGAGTGGGTTACGGGGGCATTCAGGGATGAAGA,4.62,6.37,1.92,3.59,2.12,3.12,1.12,2.46,2.26,,2.35,2.33,2.74,4.08,2.2,3.66,
CCGAGTAGGTTACGTGGGGGCATTCAGTGCGAAT,4.47,4.6,0.555,5.23,6.32,2.42,0.183,2.09,2.1,2.87,2.05,1.44,2.12,,1.09,2.85,5.48
CTATGTAGGTTAAGGAGGTCATTCAGTTTGAAAG,7,7.07,2.9,5.67,12,4.51,0.704,,3.79,3.89,3.37,1.97,4.07,3.68,1.59,4.47,
TCGAGTAGGTTACGGGGGCATTCAGGGATGAAGA,4.99,5.99,1.92,,1.53,2.98,1.5,2.61,2.45,3.55,2.61,1.79,2.77,3.81,1.25,2.57,
CCGAGTAGGTTCCGAGGGGGCATTCAGTGCGAAT,1.28,2.13,1.1,,6.61,2.14,0.637,1.3,1.62,1.66,1.02,1.42,1.12,2.38,1.1,3.91,4.09
TCGAGTAGGGTACGGGGGCATTCAGGGATGAAGA,4.21,5.82,1.54,3.3,1.96,2.86,0.475,2.37,1.81,2.33,1.97,2.6,1.67,4.02,1.48,3.8,
TCGAGTAGGTTACTGGGGCATTCAGGGATGAAGA,5.34,6.18,0.888,,-0.522,0.925,-0.357,1.08,0.974,0.621,0.564,0.0231,0.761,1.83,-0.116,-0.285,0.313
CCGCGTAGGTTACGAGGGGGCATTCAGTGCGAAT,1.02,2.43,1.12,4.76,4.05,,-0.311,2.14,2.04,3.34,2.15,1.51,2.28,3.95,0.24,2.58,
